# Measurements as given in ChEMBL document CHEMBL3988442, “University of Dundee, Small-Polar-MMV Screening Library” (2021).
# For some assays here: Measured potencies and affinities stand elsewhere.
# What was measured:
# Design in all cases: scale not given: direction of the effect not stated beside the values
# [1] = molecular target: Protein translocase subunit SecA (Escherichia coli (strain K12)) (UniProt P10408); experiment: Assay to Identify E. coli SecA ATPase Inhibitors; assay type: functional; conditions: 30 µM
# [2] = molecular target: T1, Ubiquitin-activating enzyme e1, putative (Leishmania donovani (strain BPK282A1)) (UniProt E9BSI1); experiment: Leishmania donovani Ubiquitin Activating Enzyme (LdE1); assay type: functional; conditions: 30 µM
# T1 sequence (whole entry): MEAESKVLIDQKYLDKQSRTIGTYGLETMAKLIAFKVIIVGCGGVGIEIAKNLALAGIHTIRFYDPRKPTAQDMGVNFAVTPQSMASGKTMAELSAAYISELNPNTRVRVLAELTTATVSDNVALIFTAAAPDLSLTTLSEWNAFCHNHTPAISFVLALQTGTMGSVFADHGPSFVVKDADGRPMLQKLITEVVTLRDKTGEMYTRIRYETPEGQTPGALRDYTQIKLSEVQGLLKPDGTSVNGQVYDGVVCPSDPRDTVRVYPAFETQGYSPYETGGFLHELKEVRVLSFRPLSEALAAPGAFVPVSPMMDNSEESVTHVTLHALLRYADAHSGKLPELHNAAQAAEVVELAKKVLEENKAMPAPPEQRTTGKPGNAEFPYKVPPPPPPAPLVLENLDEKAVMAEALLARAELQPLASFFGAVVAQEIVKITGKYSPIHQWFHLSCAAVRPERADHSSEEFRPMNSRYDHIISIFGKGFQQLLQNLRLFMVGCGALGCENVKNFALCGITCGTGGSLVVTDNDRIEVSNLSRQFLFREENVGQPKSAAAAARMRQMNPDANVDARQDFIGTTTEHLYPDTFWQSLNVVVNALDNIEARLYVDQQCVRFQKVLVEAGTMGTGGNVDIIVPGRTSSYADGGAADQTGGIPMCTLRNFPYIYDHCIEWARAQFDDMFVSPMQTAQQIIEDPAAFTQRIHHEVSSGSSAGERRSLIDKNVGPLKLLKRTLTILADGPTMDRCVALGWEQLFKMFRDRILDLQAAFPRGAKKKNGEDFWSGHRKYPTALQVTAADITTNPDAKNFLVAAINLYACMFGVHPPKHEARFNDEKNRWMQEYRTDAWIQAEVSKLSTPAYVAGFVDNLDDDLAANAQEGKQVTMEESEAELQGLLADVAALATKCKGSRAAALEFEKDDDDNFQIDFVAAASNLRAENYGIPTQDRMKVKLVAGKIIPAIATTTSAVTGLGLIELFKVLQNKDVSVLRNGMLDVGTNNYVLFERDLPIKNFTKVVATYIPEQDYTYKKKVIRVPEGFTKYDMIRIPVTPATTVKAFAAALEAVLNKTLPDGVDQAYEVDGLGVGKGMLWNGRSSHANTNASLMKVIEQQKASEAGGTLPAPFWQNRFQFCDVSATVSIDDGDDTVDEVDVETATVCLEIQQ
# [3] = molecular target: AMP-activated protein kinase, AMPK (Homo sapiens) (UniProt P54646+O43741+P54619+Q9UGJ0+Q9Y478+Q13131+Q9UGI9); experiment: AMP-dependent Kinase enzyme assay. An in vitro enzyme assay that detects ADP turnover that is directly proportional to AMPK activity. This uses naive AMPK that is activated during the assay with MK-8722; assay type: functional; conditions: 30 µM
# [4] = molecular target: Sialic acid-binding Ig-like lectin 9 (Homo sapiens) (UniProt Q9Y336); experiment: Hs-Siglec9 ALPHAscreen SOP 20170721; conditions: 10 µM
# Trypanosoma cruzi = experiment: Trypanosoma cruzi phosphomannomutase and mannose-1-phosphate guanylyltransferase assay; assay type: functional; conditions: 10 µM
# [5] = molecular target: T2, Arginase-2, mitochondrial (Homo sapiens) (UniProt P78540); experiment: in vitro enzyme assay to detect the production of urea directly proportional to the activity of Arginase II; assay type: functional; conditions: 33.3 µM; also: in the data most compounds retested in dose-response had high values
# T2 sequence (whole entry): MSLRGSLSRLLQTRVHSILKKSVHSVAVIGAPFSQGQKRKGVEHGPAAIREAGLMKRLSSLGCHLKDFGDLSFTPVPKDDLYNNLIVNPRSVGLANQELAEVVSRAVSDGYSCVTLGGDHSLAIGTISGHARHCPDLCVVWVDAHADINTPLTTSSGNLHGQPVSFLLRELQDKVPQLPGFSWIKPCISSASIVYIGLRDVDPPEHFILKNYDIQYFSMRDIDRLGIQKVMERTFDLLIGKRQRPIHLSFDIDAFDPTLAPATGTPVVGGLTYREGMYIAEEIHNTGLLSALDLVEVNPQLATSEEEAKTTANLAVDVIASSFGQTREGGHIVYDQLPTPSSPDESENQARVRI
# [6] = molecular target: T3, Proteasome subunit beta (Trypanosoma cruzi) (UniProt O96673); experiment: Trypanosoma cruzi proteasome chymotrypsin-like activity (TcProtChymo) assay.; also: in the data most compounds retested in dose-response had high values; assay type: functional; conditions: 9.37 µM
# T3 sequence (whole entry): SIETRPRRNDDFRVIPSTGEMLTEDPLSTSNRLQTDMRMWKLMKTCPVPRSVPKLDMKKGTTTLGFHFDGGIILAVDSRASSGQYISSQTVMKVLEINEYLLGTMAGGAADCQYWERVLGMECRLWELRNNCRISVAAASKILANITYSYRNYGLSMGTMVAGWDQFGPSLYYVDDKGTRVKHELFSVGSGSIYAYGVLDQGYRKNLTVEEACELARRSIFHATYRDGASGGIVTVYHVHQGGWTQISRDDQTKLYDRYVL
# Homo sapiens = species: Homo sapiens; experiment: To identify inhibition of the IFN signalling (Jak-Stat) pathway via expression of an eGFP reporter gene under the control of an IFN-stimulated response element (ISRE) containing MxA promoter.; assay type: functional; conditions: 30 µM
# [7] = molecular target: T4, Tyrosyl-tRNA synthetase, putative (Trypanosoma cruzi (strain CL Brener)) (UniProt Q4DSP6); experiment: Trypanosoma cruzi tyrosyl tRNA synthetase (TcYRS) _High Tyrosine SOP; assay type: functional; conditions: 30 µM; also: in the data most compounds retested in dose-response had high values
# T4 sequence (whole entry): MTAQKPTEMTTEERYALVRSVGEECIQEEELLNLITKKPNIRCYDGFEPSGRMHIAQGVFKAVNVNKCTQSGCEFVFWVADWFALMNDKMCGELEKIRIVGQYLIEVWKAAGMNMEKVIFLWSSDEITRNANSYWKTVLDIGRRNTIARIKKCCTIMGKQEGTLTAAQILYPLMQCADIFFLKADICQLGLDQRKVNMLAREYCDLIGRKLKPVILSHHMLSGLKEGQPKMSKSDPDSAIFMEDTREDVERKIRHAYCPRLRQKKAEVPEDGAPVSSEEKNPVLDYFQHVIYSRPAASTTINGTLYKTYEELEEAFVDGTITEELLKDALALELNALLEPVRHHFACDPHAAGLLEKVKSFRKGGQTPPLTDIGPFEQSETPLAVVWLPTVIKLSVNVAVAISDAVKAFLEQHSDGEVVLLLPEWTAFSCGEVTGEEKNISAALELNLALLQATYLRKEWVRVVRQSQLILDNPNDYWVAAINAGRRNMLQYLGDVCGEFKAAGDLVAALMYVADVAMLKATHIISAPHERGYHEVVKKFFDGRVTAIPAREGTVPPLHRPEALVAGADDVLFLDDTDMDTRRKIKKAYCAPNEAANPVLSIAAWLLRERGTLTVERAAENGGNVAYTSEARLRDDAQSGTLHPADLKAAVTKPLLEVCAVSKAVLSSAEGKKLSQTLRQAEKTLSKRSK
# [8] = molecular target: T4, Tyrosyl-tRNA synthetase, putative (Trypanosoma cruzi (strain CL Brener)); experiment: Trypanosoma cruzi tyrosyl tRNA synthetase (TcYRS) SOP; assay type: functional; conditions: 30 µM
# [9] = molecular target: Chromo domain-containing protein 1 (Saccharomyces cerevisiae (strain ATCC 204508 / S288c) (Baker's yeast)) (UniProt P32657); experiment: ScCHD-1 Enzyme Inhibition Assay; assay type: functional; conditions: 30 µM; also: in the data most compounds retested in dose-response had high values
# Sequence of Chromo domain-containing protein 1 (Saccharomyces cerevisiae (strain ATCC 204508 / S288c) (Baker's yeast)) (P32657 whole entry, the tested form may be a part): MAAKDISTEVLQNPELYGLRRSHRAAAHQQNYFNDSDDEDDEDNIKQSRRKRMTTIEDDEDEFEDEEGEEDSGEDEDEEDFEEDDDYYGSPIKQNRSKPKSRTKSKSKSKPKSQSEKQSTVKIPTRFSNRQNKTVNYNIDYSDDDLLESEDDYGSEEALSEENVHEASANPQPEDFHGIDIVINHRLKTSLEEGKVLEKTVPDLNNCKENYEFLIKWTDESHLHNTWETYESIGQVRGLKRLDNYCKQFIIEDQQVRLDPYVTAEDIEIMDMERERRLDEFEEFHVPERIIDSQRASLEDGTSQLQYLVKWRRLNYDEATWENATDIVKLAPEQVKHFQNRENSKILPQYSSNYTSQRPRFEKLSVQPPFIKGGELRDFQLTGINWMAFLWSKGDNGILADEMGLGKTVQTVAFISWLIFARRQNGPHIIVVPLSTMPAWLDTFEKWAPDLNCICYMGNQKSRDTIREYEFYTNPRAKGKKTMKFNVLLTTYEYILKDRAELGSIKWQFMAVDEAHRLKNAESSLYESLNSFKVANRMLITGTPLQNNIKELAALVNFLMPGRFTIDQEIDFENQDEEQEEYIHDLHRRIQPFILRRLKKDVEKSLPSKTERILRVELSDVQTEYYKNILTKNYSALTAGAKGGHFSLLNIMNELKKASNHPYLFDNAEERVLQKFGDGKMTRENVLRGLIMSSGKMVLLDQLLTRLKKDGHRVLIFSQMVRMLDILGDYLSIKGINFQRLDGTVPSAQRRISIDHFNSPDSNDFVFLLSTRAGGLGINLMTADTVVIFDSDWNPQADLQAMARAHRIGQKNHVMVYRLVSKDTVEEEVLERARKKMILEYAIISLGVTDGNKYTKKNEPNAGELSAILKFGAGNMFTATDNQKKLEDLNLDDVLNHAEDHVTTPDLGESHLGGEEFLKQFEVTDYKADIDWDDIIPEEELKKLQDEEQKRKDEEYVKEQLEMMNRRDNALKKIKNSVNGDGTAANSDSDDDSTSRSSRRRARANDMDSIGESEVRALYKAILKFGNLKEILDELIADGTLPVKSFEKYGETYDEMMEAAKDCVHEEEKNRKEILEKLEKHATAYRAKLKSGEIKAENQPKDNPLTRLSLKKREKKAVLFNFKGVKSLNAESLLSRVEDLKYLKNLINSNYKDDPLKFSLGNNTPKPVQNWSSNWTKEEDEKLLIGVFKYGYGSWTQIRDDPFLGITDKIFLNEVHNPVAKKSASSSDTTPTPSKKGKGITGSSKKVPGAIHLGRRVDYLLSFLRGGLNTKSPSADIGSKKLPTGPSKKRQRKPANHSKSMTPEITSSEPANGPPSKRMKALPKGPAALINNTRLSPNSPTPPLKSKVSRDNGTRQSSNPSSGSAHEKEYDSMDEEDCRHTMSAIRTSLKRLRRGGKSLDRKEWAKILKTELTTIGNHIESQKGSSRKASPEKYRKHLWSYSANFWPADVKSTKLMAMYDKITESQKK
# Sequence of Protein translocase subunit SecA (Escherichia coli (strain K12)) (P10408 whole entry): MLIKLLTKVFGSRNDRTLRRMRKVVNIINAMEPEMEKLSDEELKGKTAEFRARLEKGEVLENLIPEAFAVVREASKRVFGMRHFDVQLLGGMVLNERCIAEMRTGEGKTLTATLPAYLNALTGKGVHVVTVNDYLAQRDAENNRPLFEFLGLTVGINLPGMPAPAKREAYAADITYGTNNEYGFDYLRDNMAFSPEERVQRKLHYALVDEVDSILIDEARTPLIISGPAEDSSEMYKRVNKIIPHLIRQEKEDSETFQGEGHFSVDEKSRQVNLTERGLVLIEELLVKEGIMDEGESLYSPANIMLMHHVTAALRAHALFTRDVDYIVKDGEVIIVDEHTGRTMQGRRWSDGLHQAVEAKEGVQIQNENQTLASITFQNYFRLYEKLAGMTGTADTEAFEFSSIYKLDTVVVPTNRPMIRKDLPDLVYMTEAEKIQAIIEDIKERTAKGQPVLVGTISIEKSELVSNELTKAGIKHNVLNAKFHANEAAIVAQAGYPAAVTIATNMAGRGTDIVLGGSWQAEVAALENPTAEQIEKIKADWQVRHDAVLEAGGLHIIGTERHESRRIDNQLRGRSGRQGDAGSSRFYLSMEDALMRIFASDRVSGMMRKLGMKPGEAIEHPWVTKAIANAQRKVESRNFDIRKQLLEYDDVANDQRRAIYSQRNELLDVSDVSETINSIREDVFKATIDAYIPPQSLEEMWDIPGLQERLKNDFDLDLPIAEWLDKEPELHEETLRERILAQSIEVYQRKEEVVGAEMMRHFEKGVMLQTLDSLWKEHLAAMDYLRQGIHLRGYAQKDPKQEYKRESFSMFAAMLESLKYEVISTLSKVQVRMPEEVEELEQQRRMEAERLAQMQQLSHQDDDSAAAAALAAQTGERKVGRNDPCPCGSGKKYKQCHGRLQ
# Sequence of Sialic acid-binding Ig-like lectin 9 (Homo sapiens) (Q9Y336 whole entry): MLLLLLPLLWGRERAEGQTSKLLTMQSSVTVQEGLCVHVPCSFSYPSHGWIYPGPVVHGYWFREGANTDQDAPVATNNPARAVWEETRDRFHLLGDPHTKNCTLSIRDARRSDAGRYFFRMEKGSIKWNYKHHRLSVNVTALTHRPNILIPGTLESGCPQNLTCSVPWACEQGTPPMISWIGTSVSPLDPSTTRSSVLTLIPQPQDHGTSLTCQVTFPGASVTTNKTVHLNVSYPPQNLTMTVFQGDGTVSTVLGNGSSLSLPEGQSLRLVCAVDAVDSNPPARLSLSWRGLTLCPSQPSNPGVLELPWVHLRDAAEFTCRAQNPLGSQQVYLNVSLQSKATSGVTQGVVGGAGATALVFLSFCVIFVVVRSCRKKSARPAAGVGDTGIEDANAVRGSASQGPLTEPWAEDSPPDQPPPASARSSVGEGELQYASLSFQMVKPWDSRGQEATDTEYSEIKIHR
smiles,measurement,setting,value
CCC1=N[C@@]2(CC[C@@H]3CN(CC4CC4)C[C@@H]32)C(=O)N1C,Percent Effect,[1],-4.94%
same,Percent Effect,[2],10.8%
same,Percent Effect,[3],1.5%
same,Percent Effect,[4],0.724%
same,Percent Effect,Trypanosoma cruzi,-1.86%
same,Percent Effect,[5],0.319%
same,Percent Effect,[6],19.2%
same,Percent Effect,Homo sapiens,-28.1%
same,Percent Effect,[7],0%
same,Percent Effect,[8],15.4%
same,Percent Effect,[9],-3.77%
Cc1ccc(C(=O)NCCCN2CCOCC2)c(Cl)c1,Percent Effect,[1],-2.82%
same,Percent Effect,[2],2.6%
same,Percent Effect,[3],2.57%
same,Percent Effect,[4],5.34%
same,Percent Effect,Trypanosoma cruzi,6.79%
same,Percent Effect,[5],-2.76%
same,Percent Effect,[6],4.33%
same,Percent Effect,Homo sapiens,18.2%
same,Percent Effect,[7],3.23%
same,Percent Effect,[8],11.1%
same,Percent Effect,[9],108%
Cc1cc(S(=O)(=O)NCc2cccc(C(=O)N3CCCC3)c2)c(C)s1,Percent Effect,[1],-4.9%
same,Percent Effect,[2],13%
same,Percent Effect,[3],-3.16%
same,Percent Effect,[4],-6.78%
same,Percent Effect,Trypanosoma cruzi,4.21%
same,Percent Effect,[5],-1.9%
same,Percent Effect,[6],10.1%
same,Percent Effect,Homo sapiens,15.2%
same,Percent Effect,[7],5.71%
same,Percent Effect,[8],21.2%
same,Percent Effect,[9],-17.7%
CN(Cc1nccs1)c1nc(-c2ccccn2)nc2c1CCNCC2,Percent Effect,[1],-3.65%
same,Percent Effect,[2],-1.39%
same,Percent Effect,[3],-0.513%
same,Percent Effect,[4],-2.23%
same,Percent Effect,Trypanosoma cruzi,4.57%
same,Percent Effect,[5],-2.21%
same,Percent Effect,[6],8.95%
same,Percent Effect,Homo sapiens,11.4%
same,Percent Effect,[7],10.5%
same,Percent Effect,[8],12.8%
same,Percent Effect,[9],-1.22%
COCC(=O)NCCn1ccc2c(OC)cccc21,Percent Effect,[1],-0.301%
same,Percent Effect,[2],17.3%
same,Percent Effect,[3],0.941%
same,Percent Effect,[4],6.9%
same,Percent Effect,Trypanosoma cruzi,0.393%
same,Percent Effect,[5],-3.7%
same,Percent Effect,[6],10.5%
same,Percent Effect,Homo sapiens,19.7%
same,Percent Effect,[7],6.35%
same,Percent Effect,[8],15.4%
same,Percent Effect,[9],-8%
CN1CCCN(C[C@@H]2CN(C(=O)CCC3CCCC3)C[C@@H]2CO)CC1,Percent Effect,[1],-5.09%
same,Percent Effect,[2],7.79%
same,Percent Effect,[3],1.31%
same,Percent Effect,[4],18.7%
same,Percent Effect,Trypanosoma cruzi,4.62%
same,Percent Effect,[5],-8.28%
same,Percent Effect,[6],3.66%
same,Percent Effect,Homo sapiens,-0.683%
same,Percent Effect,[7],6.45%
same,Percent Effect,[8],11.1%
same,Percent Effect,[9],-3.02%
Cc1cn2nc(N3CCCC3CC(C)(C)C)sc2n1 (stereo not given),Percent Effect,[1],-5.41%
same,Percent Effect,[2],-1.27%
same,Percent Effect,[3],7.29%
same,Percent Effect,[4],3.5%
same,Percent Effect,Trypanosoma cruzi,0.103%
same,Percent Effect,[5],2.8%
same,Percent Effect,[6],11%
same,Percent Effect,Homo sapiens,15.4%
same,Percent Effect,[7],3.12%
same,Percent Effect,[8],7.59%
same,Percent Effect,[9],-4.52%
CCc1nccn1C1CCCN(C(=O)CCCNc2ncccn2)C1 (stereo not given),Percent Effect,[1],-4.28%
same,Percent Effect,[2],3.8%
same,Percent Effect,[3],4.55%
same,Percent Effect,[4],1.92%
same,Percent Effect,Trypanosoma cruzi,-2.77%
same,Percent Effect,[5],2.8%
same,Percent Effect,[6],6%
same,Percent Effect,Homo sapiens,9.01%
same,Percent Effect,[7],4.17%
same,Percent Effect,[8],10.1%
same,Percent Effect,[9],-14.2%
CN1CCN(C(=O)[C@@H]2CCO[C@@H]3CCN(c4ncccn4)C[C@@H]32)CC1,Percent Effect,[1],-0.254%
same,Percent Effect,[2],13.3%
same,Percent Effect,[3],0.0211%
same,Percent Effect,[4],0.601%
same,Percent Effect,Trypanosoma cruzi,2.7%
same,Percent Effect,[5],-48.9%
same,Percent Effect,[6],8.21%
same,Percent Effect,Homo sapiens,-18.8%
same,Percent Effect,[7],7.29%
same,Percent Effect,[8],17.5%
same,Percent Effect,[9],-7.16%
CCN1CC2(CC1=O)CN(C(=O)c1ccco1)CCN(C(=O)N(C)C)C2 (stereo not given),Percent Effect,[1],-0.623%
same,Percent Effect,[2],5.48%
same,Percent Effect,[3],-1.36%
same,Percent Effect,[4],5.48%
same,Percent Effect,Trypanosoma cruzi,-2.18%
same,Percent Effect,[5],-8.78%
same,Percent Effect,[6],12.6%
same,Percent Effect,Homo sapiens,6.21%
same,Percent Effect,[7],6.25%
same,Percent Effect,[8],1.24%
same,Percent Effect,[9],-1.51%
